Assay outcomes deposited in PubChem BioAssay by National Center for Advancing Translational Sciences (NCATS).
Compounds with a hit are over-represented: about 8.2% of the library has one in this group of screens.
KB-3-1 cytotox: qHTS assay for MDR1-selective chemotherapeutics: Primary screen using the parental adenocarcinoma cell KB-3-1; KB-3-1 viability, CellTiter-Glo ATP luminescence, 72 h; 400,000 tested, 1.4% active; Potency, µM (top dose mostly 46.1 µM), most hits filed as cytotoxic; note: nearly all actives have a fitted effect of over 60% in size
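Screening of KB-3-1 cells (DMEM, 10% FBS, phenol-red free) ran from lowest to highest compound concentration; after 72 h at 37 °C viability was read luminescently and curves fitted.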
SW480 rerep: A quantitative high throughput screen for small molecules that induce DNA re-replication in SW480 colon adenocarcinoma cells. SW480 DNA re-replication, Hoechst DNA content imaging, 48 h. Potency, µM (top dose mostly 46.1 µM), most hits filed as activators. 340,000 tested, 1.8% active. AID 624297, 2012; note: nearly all actives have a fitted effect of over 55% in size
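Treated cells incubate 48 hr (37 C, 5% CO2), are stained 40 min with Hoechst, and nuclear fluorescence is enumerated; a rise in nuclei with high DNA signal marks re-replication.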
KB-V1 cytotox: qHTS assay for MDR1-selective chemotherapeutics: Primary screen using the drug-selected MDR subline cells KB-V1. KB-V1 MDR cells viability, CellTiter-Glo, 72 h. 400,000 tested, 3.4% active. AID 1347076, 2019. Potency, µM (highest dose often 46.1 µM), most hits filed as cytotoxic; note: nearly all actives have a fitted effect of over 60% in size
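Cytotoxicity via CellTiter-Glo luminescence after 72 h compound exposure at 37 degrees C. Cells: drug-selected KB-V1 line, DMEM phenol-red free plus 10% FBS. Compounds tested at multiple concentrations; normalized data fitted to concentration-effect curves.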
ELG1 DNA repair: qHTS screen for small molecules that inhibit ELG1-dependent DNA repair in human embryonic kidney (HEK293T) cells expressing luciferase-tagged ELG1; AID 504467, 2011; Potency, µM (highest dose often 46.1 µM), usual class: inhibitors; HEK293T ELG1-luciferase reporter, luminescence, 16 h; DNA damage induced by 5-fluorouridine; 330,000 tested, 2.3% active; note: nearly all actives have a fitted effect of over 55% in size
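Quantitative HTS, concentration-response format. 2,000 cells/well co-treated with 5-fluorouridine and compound, 16 hr in 5% CO2 at 37 °C; ONE-Glo luminescence read after 30 min.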
MCF10A rerep: A quantitative high throughput screen for small molecules that induce DNA re-replication in MCF 10a normal breast cells; MCF 10A DNA re-replication, Hoechst nuclear intensity, 48 h; Potency, µM (top dose mostly 46.1 µM), actives largely listed as activators; 350,000 tested, 2.9% active; AID 624296, 2012; note: nearly all actives have a fitted effect of over 50% in size
Each line names hits and unclear results; the compound was inactive in the other large screens. Calls come from the whole dose curve; as a rule, active = well fitted curve in the direction sought with a large enough effect; inconclusive = small, poorly fitted or top-dose-only effect, or another doubt; inactive = no such curve, though single readings can be large; an effect the other way counts as inactive or inconclusive.

CSc1ccccc1NC(=O)c1ccccc1N(Cc1ccccc1)S(C)(=O)=O	KB-V1 cytotox 9.2µM
CC(=O)Nc1cccc(C(=O)OC(C)C(=O)NC(=O)NC2CCCCC2)c1 (stereo not drawn)	KB-V1 cytotox inconclusive
CC1(c2nnnn2Cc2ccccc2)CCC(=O)N1Cc1cccs1 (stereo not drawn)	KB-V1 cytotox inconclusive (no result: SW480 rerep, ELG1 DNA repair, MCF10A rerep)
COc1ccccc1OCCn1cc(/C=C(\C#N)C(=O)NCc2ccco2)c2ccccc21	KB-V1 cytotox 3.66µM, ELG1 DNA repair inconclusive
CC(CC(=O)Nc1cc([N+](=O)[O-])ccc1Cl)c1ccccc1 (stereo not drawn)	KB-V1 cytotox inconclusive
Cn1c(=O)c2cc(NC(=O)NCCc3cccs3)ccc2n1C/C=C/c1ccccc1	none (no result: SW480 rerep, ELG1 DNA repair, MCF10A rerep)
O=C(c1cn(Cc2ccccc2)nc1-c1cccnc1)N1CCN(Cc2c(F)cccc2Cl)CC1	ELG1 DNA repair 9.2µM
Cc1nc(SC(C)C(=O)NCC2CCCO2)c2cc(-c3ccccc3)sc2n1 (stereo not drawn)	KB-3-1 cytotox inconclusive, SW480 rerep inconclusive, KB-V1 cytotox inconclusive, ELG1 DNA repair inconclusive, MCF10A rerep 11.6µM
COc1ccc(NC(=O)N2CCN(c3nc(-c4cccc(OC)c4)cs3)CC2)cc1	KB-3-1 cytotox inconclusive, KB-V1 cytotox 12µM, ELG1 DNA repair 18µM, MCF10A rerep inconclusive
Nc1ccc(C(Cc2ccnc3ccccc23)Cc2ccnc3ccccc23)cc1	KB-3-1 cytotox inconclusive (no result: SW480 rerep, ELG1 DNA repair, MCF10A rerep)
COc1ccc(C(=O)N2CCCC(c3nc(-c4cc(OC)c(OC)c(OC)c4)no3)C2)cc1 (stereo not drawn)	KB-V1 cytotox inconclusive, ELG1 DNA repair 7.3µM
COc1ccc(CCN(Cc2ccccn2)C(=S)Nc2ccc(C)cc2)cc1OC	KB-3-1 cytotox inconclusive, KB-V1 cytotox 23µM
CC(=O)c1ccc(NC(=O)CN2C(=O)/C(=C/C=C/c3ccccc3)SC2=S)cc1	MCF10A rerep 10.3µM
N#CCCn1nc(-c2ccc([N+](=O)[O-])cc2)cc1Nc1ccccc1NC(=O)C(F)(F)F	ELG1 DNA repair 18.4µM
CC1(O)CC2CC1C(C(=O)O)C2C(=O)O (stereo not drawn)	none (no result: ELG1 DNA repair)
CC(=O)c1cccc(NC(=O)COC(=O)c2ccc(S(C)(=O)=O)c([N+](=O)[O-])c2)c1	SW480 rerep inconclusive, ELG1 DNA repair inconclusive, MCF10A rerep 2.59µM
Cc1nc(CSc2ccc(Cl)cc2)cc(NCc2ccccc2)n1	KB-V1 cytotox inconclusive
COc1ccccc1NC(=O)CSc1nc2nc(C)cc(C)c2c(=O)[nH]1	MCF10A rerep inconclusive
CC1(C)S/C(=N/N=C/c2cccs2)NC1=O	ELG1 DNA repair inconclusive
Cc1cccc(-n2c(Cc3ccccc3)nnc2SCc2nc(-c3cccs3)no2)c1	none (no result: SW480 rerep, ELG1 DNA repair, MCF10A rerep)
COc1cc(C(=O)Nc2ccncc2)cc(OC)c1OC	ELG1 DNA repair inconclusive
N#Cc1ccccc1Sc1ccccc1C(=O)Nc1ccc(Br)cc1	KB-V1 cytotox 18µM
CCc1ccc(S(=O)(=O)Nc2nccs2)cc1	MCF10A rerep inconclusive
CCc1ccc(NC(=O)C(CC)Sc2nc3cc4c(cc3c(=O)n2Cc2ccco2)OCO4)cc1 (stereo not drawn)	KB-3-1 cytotox inconclusive, SW480 rerep inconclusive, KB-V1 cytotox inconclusive, MCF10A rerep 18.4µM
COc1cccc(S(=O)(=O)N(C)C[C@@H]2Oc3cc(C#CCN(C)C)ccc3S(=O)(=O)N([C@H](C)CO)C[C@@H]2C)c1	none (no result: SW480 rerep, ELG1 DNA repair, MCF10A rerep)
Cc1ccc(NC(=O)C2CCCC2)cc1Cl	none (no result: ELG1 DNA repair)
CCc1ccc2[nH]c3nc(SCCN4CCOCC4)nnc3c2c1	KB-V1 cytotox inconclusive, ELG1 DNA repair 25.9µM
CCNC(=O)C1(C)CCN(C(=O)c2cccc(C#N)c2)C1 (stereo not drawn)	none (no result: SW480 rerep, ELG1 DNA repair, MCF10A rerep)
O=C(COc1ccc(Cl)cc1Cl)N1CCCN(C(=O)COc2ccc(Cl)cc2Cl)CC1	KB-3-1 cytotox inconclusive, SW480 rerep inconclusive, KB-V1 cytotox 8.2µM, ELG1 DNA repair inconclusive, MCF10A rerep inconclusive
Cn1c(=O)c2c(nc(CCC3CCCC3)n2C)n(C)c1=O	none (no result: ELG1 DNA repair)
O=C(c1ccc(Oc2ccc(C(F)(F)F)cc2[N+](=O)[O-])cc1)N1CCOCC1	KB-3-1 cytotox inconclusive, KB-V1 cytotox 23.1µM
CCCCN(CCCC)C(=O)CN(C)S(=O)(=O)c1ccc2c(c1)n(C)c(=O)c(=O)n2C	KB-V1 cytotox 12µM
CC(C)CC(C(=O)NC1CCCC1)N(Cc1cccs1)C(=O)c1snc(C(N)=O)c1N (stereo not drawn)	KB-V1 cytotox inconclusive, ELG1 DNA repair 18µM
CCOC(=O)c1cccc(NC(=O)C2CCN(S(=O)(=O)c3cccs3)CC2)c1	KB-3-1 cytotox inconclusive, KB-V1 cytotox 7.31µM
O=c1[nH]c2cc3c(cc2cc1C(c1nnnn1Cc1ccccc1)N1CCN2CCCC2C1)OCCO3 (stereo not drawn)	none
Cc1cc(C)cc(NS(=O)(=O)c2ccc3c(c2)c(=O)n(C)c(=O)n3C)c1	KB-3-1 cytotox 8.2µM, KB-V1 cytotox inconclusive, ELG1 DNA repair inconclusive
O=C(NCc1cccnc1)Nc1ccccc1	none
O=C(c1ccc(CNS(=O)(=O)c2cccc(C(F)(F)F)c2)cc1)N1CCOCC1	KB-V1 cytotox 13µM, ELG1 DNA repair inconclusive
COc1cccc(C(C)(O)c2nc(-c3cccs3)cs2)c1 (stereo not drawn)	KB-V1 cytotox inconclusive (no result: SW480 rerep, ELG1 DNA repair, MCF10A rerep)
CCOC(=O)N1CCN(C(=O)C[C@@H]2C[C@@]3(C(=O)OCC)CCCC=C3N(Cc3ccco3)C2=O)CC1	KB-V1 cytotox inconclusive (no result: SW480 rerep, ELG1 DNA repair, MCF10A rerep)
CCCCc1nc2ccccc2c(=O)n1NC(=O)c1c(O)c2ccccc2n(C)c1=O	KB-3-1 cytotox 13µM, SW480 rerep inconclusive, KB-V1 cytotox inconclusive
O=C(CN(Cc1ccccc1)C(=O)CCC(=O)Nc1nccs1)NCc1ccccc1	none
COc1cc2c(cc1O)CC[C@@H]1[C@@H]2CC[C@]2(C)[C@@H](O)CC[C@@H]12	KB-3-1 cytotox 1.6µM, SW480 rerep 3.3µM, KB-V1 cytotox 5.8µM, MCF10A rerep inconclusive (no result: ELG1 DNA repair)
O=c1cc(O)c2c(=O)n(-c3ccccc3)c3c(c2o1)CCCCCC3	KB-V1 cytotox 5.2µM, MCF10A rerep inconclusive
CS(=O)(=O)N(CC(=O)Nc1cc(Cl)ccc1Cl)c1ccccc1	KB-V1 cytotox 16µM
Cc1ccc(S(=O)(=O)Nc2ccccc2CNc2ccc(Br)cn2)cc1	KB-3-1 cytotox 23µM, SW480 rerep inconclusive, KB-V1 cytotox 5.8µM, MCF10A rerep inconclusive
COc1ccc(Cn2c(SCc3ccc(C)cc3)nc3cc(OC)c(OC)cc3c2=N)cc1Cl	KB-3-1 cytotox inconclusive, SW480 rerep inconclusive, KB-V1 cytotox inconclusive, ELG1 DNA repair inconclusive, MCF10A rerep 4.11µM
CC1=C(C(=O)N(C(C)C)C(C)C)CC(CC(=O)NC2CCCC2)C(=O)N1Cc1ccc(C(C)(C)C)cc1 (stereo not drawn)	none (no result: SW480 rerep, ELG1 DNA repair, MCF10A rerep)
CCSc1nnc(-c2ccc(S(=O)(=O)NCc3cccs3)cc2)o1	KB-V1 cytotox 21µM, ELG1 DNA repair inconclusive, MCF10A rerep inconclusive
CCOC(=O)C1=C(C)N(c2ccc(OC)cc2)C(=O)/C1=C\c1ccc(O)c(OCC)c1	MCF10A rerep inconclusive
